From PubChem BioAssay (NCATS)
“And” between values parts separate entries of the source, which are not always exact repeats. Equal entries are not always repeated. Records with an inconclusive call do not appear. Entries that show only a call come without a potency. Unmarked numbers belong to inactive results. The source made the active and inactive calls. Unless noted, the call rests on the fitted dose curve.

These compounds were tested against Estrogen receptor (Homo sapiens) (UniProt P03372) (assay: qHTS assay for small molecule antagonists of estrogen receptor alpha signaling (AID 588513; active means well fitted curve in the direction sought with a large enough effect in the signal ratio, with a control signal flat, not every such curve was filed as active; the % refers to the signal ratio)). Conditions: ER-alpha-UAS-bla HEK293, beta-lactamase ratio, antagonist mode; series mostly up to 76.9 µM.
How it was run: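 ER-alpha-UAS-bla GripTite HEK 293 cells in medium with 2% charcoal/dextran-treated FBS were preincubated 4 h at 37 C, dosed with compound (1:2 titration), stimulated with 0.5nM 17-beta-estradiol for 18 h, then read by CCF4 beta-lactamase fluorescence.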

Sequence of Estrogen receptor (Homo sapiens) (P03372 whole entry, looked up): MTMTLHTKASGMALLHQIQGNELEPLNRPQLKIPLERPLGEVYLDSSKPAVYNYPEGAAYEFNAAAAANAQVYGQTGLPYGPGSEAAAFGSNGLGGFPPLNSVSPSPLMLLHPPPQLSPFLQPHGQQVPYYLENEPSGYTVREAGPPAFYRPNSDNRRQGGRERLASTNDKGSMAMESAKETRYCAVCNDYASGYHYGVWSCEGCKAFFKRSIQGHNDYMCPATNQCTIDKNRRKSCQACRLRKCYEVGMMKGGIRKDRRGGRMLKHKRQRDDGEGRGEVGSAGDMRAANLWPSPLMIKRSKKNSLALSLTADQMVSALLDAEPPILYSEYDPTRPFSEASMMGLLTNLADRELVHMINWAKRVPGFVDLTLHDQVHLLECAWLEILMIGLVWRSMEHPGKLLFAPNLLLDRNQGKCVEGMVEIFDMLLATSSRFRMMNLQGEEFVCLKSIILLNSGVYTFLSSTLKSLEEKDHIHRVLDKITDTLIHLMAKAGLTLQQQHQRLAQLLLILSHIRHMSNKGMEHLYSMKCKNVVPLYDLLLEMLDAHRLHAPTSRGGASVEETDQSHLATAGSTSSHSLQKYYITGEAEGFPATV

Row | Compound | outcome
1 | CCC(C)(C)c1ccc(O)cc1 | inactive
2 | CCOC(=O)CC(SP(=S)(OC)OC)C(=O)OCC (configuration not stated) | inactive
3 | CN1C[C@H](C(=O)N[C@]2(C)O[C@@]3(O)[C@@H]4CCCN4C(=O)[C@H](Cc4ccccc4)N3C2=O)C=C2c3cccc4[nH]cc(c34)C[C@H]21 | inactive
4 | COP(=S)(OC)Oc1ccc(SC)c(C)c1 | inactive
5 | NCCc1ccc(O)cc1 | inactive
6 | CC(C)NC(C)C | inactive
7 | Nc1ccccc1C(=O)O | inactive
8 | O=C(Oc1ccccc1)c1ccccc1O | inactive
9 | O=P1(N(CCCl)CCCl)NCCCO1 (configuration not stated) | inactive
10 | CC(C)c1cccc(C(C)C)c1O | inactive
11 | COc1cc(OC)c(OC)cc1C=O | inactive
12 | O=C(O)CCCc1ccc(N(CCCl)CCCl)cc1 | inactive
13 | C[C@]12CCC(=O)C=C1CC[C@@H]1[C@@H]2CC[C@]2(C)C(=O)CC[C@@H]12 | inactive

What follows are compounds tested against Estrogen receptor (Homo sapiens) (UniProt P03372) (assay: qHTS assay for small molecule agonists of estrogen receptor alpha signaling (AID 588514; further: nearly all actives have a fitted effect of over 70% in size; further: potency means the concentration at half of the fitted maximal effect)). Conditions: ER-alpha-UAS-bla HEK293, beta-lactamase ratio, 18 h; series mostly up to 76.8 µM.
How it was run: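 Reporter-gene assay. […] controls beta-lactamase in HEK 293 GripTite cells; after 18 hrs with compound, CCF4 substrate is added for 2 hrs and fluorescence is read.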

Row | Compound | Potency
14 | C[C@]12CCC(=O)C=C1CC[C@@H]1[C@@H]2CC[C@@]2(C)[C@H]1CC[C@]2(C)O | 12.6 µM (active)
15 | Nc1ccc([As](=O)(O)O)cc1 | 15.8 µM (active)
16 | CCOC(=O)CC(SP(=S)(OC)OC)C(=O)OCC (configuration not stated) | inactive
17 | CN1C[C@H](C(=O)N[C@]2(C)O[C@@]3(O)[C@@H]4CCCN4C(=O)[C@H](Cc4ccccc4)N3C2=O)C=C2c3cccc4[nH]cc(c34)C[C@H]21 | inactive
18 | COC(=O)C(c1ccccc1)C1CCCCN1 (configuration not stated) | inactive
19 | COP(=S)(OC)Oc1ccc(SC)c(C)c1 | inactive
20 | COP(=S)(OC)Oc1cc(Cl)c(Cl)cc1Cl | inactive
21 | NCCc1ccc(O)cc1 | inactive
22 | CC1(C)C(C=C(Cl)Cl)C1C(=O)OC(C#N)c1cccc(Oc2ccccc2)c1 (configuration not stated) | inactive
23 | CC(C)NC(C)C | inactive
24 | Nc1ccccc1C(=O)O | inactive
25 | O=P1(N(CCCl)CCCl)NCCCO1 (configuration not stated) | inactive
26 | CC(C)c1cccc(C(C)C)c1O | inactive
27 | COc1cc(OC)c(OC)cc1C=O | inactive
28 | O=C(O)CCCc1ccc(N(CCCl)CCCl)cc1 | inactive

Each compound was assayed against Androgen receptor (Homo sapiens) (UniProt P10275) (assay: qHTS assay for small molecule agonists of androgen receptor signaling (AID 588515; active means well fitted curve in the direction sought with a large enough effect in the signal ratio, with a control signal flat; the % refers to the signal ratio)). Conditions: AR-UAS-bla HEK293, beta-lactamase ratio, agonist 16 h; active compounds read high.
How it was run: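 EC50 and efficacy came from Hill fits of titrations (up to 92 uM) normalized to 30 nM R1881 as 100% and DMSO as 0%. Compound exposure was 16 h at 37 C on AR-UAS-bla HEK293 cells, with a 405/460/530 nm CCF4 fluorescence read.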

Sequence of Androgen receptor (Homo sapiens) (P10275 whole entry, looked up): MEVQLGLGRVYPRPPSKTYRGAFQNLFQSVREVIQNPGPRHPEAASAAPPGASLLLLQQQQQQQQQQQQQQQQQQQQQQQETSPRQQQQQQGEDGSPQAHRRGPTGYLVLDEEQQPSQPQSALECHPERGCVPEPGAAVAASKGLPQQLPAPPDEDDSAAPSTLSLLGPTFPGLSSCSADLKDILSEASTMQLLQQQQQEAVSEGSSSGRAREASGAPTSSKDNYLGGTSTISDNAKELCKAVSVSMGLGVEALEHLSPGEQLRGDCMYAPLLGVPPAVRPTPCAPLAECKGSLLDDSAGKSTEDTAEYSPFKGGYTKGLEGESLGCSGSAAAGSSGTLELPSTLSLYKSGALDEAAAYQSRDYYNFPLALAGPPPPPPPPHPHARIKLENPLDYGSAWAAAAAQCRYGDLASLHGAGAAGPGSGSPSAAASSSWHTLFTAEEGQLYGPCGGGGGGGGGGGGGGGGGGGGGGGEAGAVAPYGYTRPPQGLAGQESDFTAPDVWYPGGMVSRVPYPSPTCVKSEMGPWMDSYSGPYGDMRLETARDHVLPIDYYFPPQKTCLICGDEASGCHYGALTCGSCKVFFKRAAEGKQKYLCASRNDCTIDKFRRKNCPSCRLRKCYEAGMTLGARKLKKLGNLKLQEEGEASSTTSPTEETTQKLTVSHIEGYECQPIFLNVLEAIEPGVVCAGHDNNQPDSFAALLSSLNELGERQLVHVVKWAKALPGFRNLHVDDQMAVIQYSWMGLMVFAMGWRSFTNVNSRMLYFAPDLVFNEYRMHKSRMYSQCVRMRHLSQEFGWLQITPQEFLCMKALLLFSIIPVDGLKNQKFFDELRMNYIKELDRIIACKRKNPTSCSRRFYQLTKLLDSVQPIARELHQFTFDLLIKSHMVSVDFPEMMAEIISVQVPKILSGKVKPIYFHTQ

Row | Compound | activation
29 | CCOC(=O)CC(SP(=S)(OC)OC)C(=O)OCC (configuration not stated) | 17.2% and 0.217% and -5.72%
30 | COC(=O)C(c1ccccc1)C1CCCCN1 (configuration not stated) | 0.332%
31 | CC(C)c1cccc(C(C)C)c1O | -6.9%
32 | COc1cc(OC)c(OC)cc1C=O | -8.64%

Each compound was assayed against Androgen receptor (Homo sapiens) (UniProt P10275) (assay: qHTS assay for small molecule antagonists of androgen receptor signaling (AID 588516; active means well fitted curve in the direction sought with a large enough effect in the signal ratio, with a control signal flat, not every such curve was filed as active; the % refers to the signal ratio)). Conditions: AR-UAS-bla HEK293, beta-lactamase ratio, antagonist mode, 16 h; series mostly up to 76.8 µM.
How it was run: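 AR-UAS-bla-GripTite HEK 293 cells (2000/well, 5 h at 37 C) received compound titrations, then R1881 at 10 nM final; after 16 h at 37 C, CCF4 dye 2 h RT, beta-lactamase fluorescence read; IC50 from Hill fits.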

Row | Compound | outcome
33 | CCOC(=O)CC(SP(=S)(OC)OC)C(=O)OCC (configuration not stated) | inactive
34 | COC(=O)C(c1ccccc1)C1CCCCN1 (configuration not stated) | inactive
35 | CC(C)c1cccc(C(C)C)c1O | inactive

These compounds were tested against Bile acid receptor (Homo sapiens) (UniProt Q96RI1) (assay: qHTS assay for small molecule antagonists of farnesoid X receptor signaling (AID 588526; further: potency means the concentration at half of the fitted maximal effect)). Conditions: HEK293T FXR-UAS-bla, beta-lactamase ratio, antagonist mode; series mostly up to 76.7 µM.
How it was run: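 Beta-lactamase reporter antagonist mode: HEK293T FXR-UAS-bla cells, titrated compound, CDCA stimulation, 16 h 37 C, CCF4 dye 2 h RT. Data normalized to CDCA 50 uM and DMSO; Hill-fit IC50.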

Sequence of Bile acid receptor (Homo sapiens) (Q96RI1 whole entry, looked up): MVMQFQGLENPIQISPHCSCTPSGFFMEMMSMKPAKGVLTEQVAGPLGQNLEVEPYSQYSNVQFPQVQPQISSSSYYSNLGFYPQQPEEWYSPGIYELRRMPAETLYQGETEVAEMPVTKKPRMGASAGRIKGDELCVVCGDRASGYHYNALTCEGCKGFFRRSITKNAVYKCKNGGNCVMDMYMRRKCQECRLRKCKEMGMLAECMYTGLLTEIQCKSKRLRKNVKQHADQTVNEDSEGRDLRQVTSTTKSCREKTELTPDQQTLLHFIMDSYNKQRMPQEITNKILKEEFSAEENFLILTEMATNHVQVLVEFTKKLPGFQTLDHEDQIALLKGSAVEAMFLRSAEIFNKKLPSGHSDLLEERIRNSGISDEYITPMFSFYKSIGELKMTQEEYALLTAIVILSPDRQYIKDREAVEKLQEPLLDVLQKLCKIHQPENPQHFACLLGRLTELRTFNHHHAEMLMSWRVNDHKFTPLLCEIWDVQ

Row | Compound | Potency
36 | CCC(C)(C)c1ccc(O)cc1 | inactive
37 | CC(=O)N1CCN(c2ccc(OC[C@H]3CO[C@](Cn4ccnc4)(c4ccc(Cl)cc4Cl)O3)cc2)CC1 | 44.7 µM (active)
38 | Nc1nc(N)nc(NC2CC2)n1 | inactive
39 | Clc1ccc(C(c2ccc(Cl)cc2)C(Cl)(Cl)Cl)cc1 | inactive
40 | CN1C[C@H](C(=O)N[C@]2(C)O[C@@]3(O)[C@@H]4CCCN4C(=O)[C@H](Cc4ccccc4)N3C2=O)C=C2c3cccc4[nH]cc(c34)C[C@H]21 | 39.8 µM (active)
41 | COC(=O)C(c1ccccc1)C1CCCCN1 (configuration not stated) | inactive
42 | C[C@]1(O)CC[C@H]2[C@@H]3CCC4=CC(=O)CC[C@]4(C)[C@@]3(F)[C@@H](O)C[C@@]21C | inactive
43 | [N-]=[N+]=CC(=O)OC[C@H](N)C(=O)O | inactive
44 | COP(=S)(OC)SCN1C(=O)c2ccccc2C1=O | inactive
45 | Nc1ccccc1C(=O)O | inactive
46 | O=P1(N(CCCl)CCCl)NCCCO1 (configuration not stated) | inactive
47 | O=C(O)CCCc1ccc(N(CCCl)CCCl)cc1 | inactive
48 | C[C@]12CCC(=O)C=C1CC[C@@H]1[C@@H]2CC[C@]2(C)C(=O)CC[C@@H]12 | inactive

What follows are compounds tested against Bile acid receptor (Homo sapiens) (UniProt Q96RI1) (assay: qHTS assay for small molecule agonists of farnesoid X receptor signaling (AID 588527)). Conditions: HEK293T FXR-UAS-bla, beta-lactamase ratio, 16 h; active compounds read high.
How it was run: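 Quantitative HTS used FXR-UAS-bla HEK293T cells with 16 h compound incubation at 37 C. EC50 values came from concentration-response curves normalized to chenodeoxycholic acid.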

Row | Compound | activation
49 | O=c1[nH]c(=O)n([C@H]2C[C@H](O)[C@@H](CO)O2)cc1Br | -3.6%
50 | CCC(C)(C)c1ccc(O)cc1 | -0.511% and -0.445%
51 | Nc1ccc(S(=O)(=O)c2ccc(N)cc2)cc1 | 5.45% and -0.614%
52 | Cc1c(C)c2c(c(C)c1O)CCC(C)(COc1ccc(CC3SC(=O)NC3=O)cc1)O2 (configuration not stated) | 9.23%
53 | C[C@]1(O)CC[C@H]2[C@@H]3CCC4=CC(=O)CC[C@]4(C)[C@@]3(F)[C@@H](O)C[C@@]21C | -0.176%
54 | COc1cc(C=O)ccc1O | -1.98% and -0.968%
55 | CN(C)c1ccc2nc3ccc(=[N+](C)C)cc-3sc2c1 | -2.46%
56 | CC(=O)Nc1ccccc1 | 3.71%
57 | O=c1c(-c2ccc(O)cc2)coc2cc(O)cc(O)c12 | -3.37%
58 | O=P1(N(CCCl)CCCl)NCCCO1 (configuration not stated) | -1.19% and 1.86%
59 | Nc1ccc(C(=O)O)cc1 | 2.28%
60 | O=C(O)c1ccc(S(=O)(=O)N(Cl)Cl)cc1 | 0.222%
61 | COc1ccc2[nH]cc(CCNC(C)=O)c2c1 | 0.0339% and -2.2% and -1.63%
62 | Oc1ccccc1 | 0.295% and -0.629% and -5.57%
